Reference: PubChem BioAssay (NCATS)
Several values for one entry are separate records, joined by “and”; a condition that tells them apart may be missing. Equal values may be shown once. Inconclusive results are not listed. Where a call stands in place of a potency, no number is given. Activity calls are given as the source filed them. Unless noted, calls follow the shape of the dose curve; as a rule, active = well fitted curve in the direction sought with a large enough effect; inconclusive = small, poorly fitted or top-dose-only effect, or another doubt; inactive = no such curve, though single readings can be large; an effect the other way counts as inactive or inconclusive.

Experiments:
[1] = Cell Viability - N2a (AID 540); conditions: N2a mouse neuroblastoma cell viability; activity change, negative = cytotoxicity: at 92.2 µM (top of the series); also: nearly all actives have a fitted effect of over 45% in size
Method in brief: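 CellTiter-Glo ATP luminescence, read 20 min after reagent at room temperature, reported viability following 40 h compound treatment at 37 °C. N2a mouse neuroblastoma cells seeded 1500/well; Hill equation gave AC50.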

[2] = Cell Viability - H-4-II-E (AID 543);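 also: cells exposed to compound for 40 hours; nearly all actives have a fitted effect of over 35% in size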; also: potency is read from the fitted curve at half-maximal effect
Method in brief: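 CellTiter-Glo luminescence (intracellular ATP) measured after 40 h compound exposure at 37 °C in H-4-II-E rat hepatoma cells seeded at 1500/well. Values are AC50s fitted with the standard Hill equation.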

[3] = Cell Viability - Mesenchymal (AID 546);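 also: cells exposed to compound for 40 hours before reading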; also: potency is read from the fitted curve at half-maximal effect
Method in brief: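 CellTiter-Glo luminescence (intracellular ATP, 20 min room temperature) after 40 hr compound exposure at 37 °C of 1000 glomerulus-derived human kidney mesenchymal cells/well; AC50 values obtained by fitting qHTS concentration-response data to the Hill equation.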

[4] = Cellular Toxicity (caspase-3) Renal Proximal Tubule (AID 667);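 also: cells exposed to compound for 16 hours at 37 °C before detection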
Method in brief: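 AC50 derived by standard Hill fit of concentration-response data, normalized between DMSO basal and 10 uM staurosporine as 100% stimulation. Cells: primary rat kidney proximal tubule, 16 h treatment at 37 °C.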

[5] = target: Cytochrome P450 3A4 (Homo sapiens) (UniProt P08684); assay: qHTS Assay for Inhibitors and Substrates of Cytochrome P450 3A4 (AID 884); also: nearly all actives have a fitted effect of over 50% in size; also: potency is read from the fitted curve at half-maximal effect
Chain of Cytochrome P450 3A4 (Homo sapiens) (P08684 whole entry, looked up): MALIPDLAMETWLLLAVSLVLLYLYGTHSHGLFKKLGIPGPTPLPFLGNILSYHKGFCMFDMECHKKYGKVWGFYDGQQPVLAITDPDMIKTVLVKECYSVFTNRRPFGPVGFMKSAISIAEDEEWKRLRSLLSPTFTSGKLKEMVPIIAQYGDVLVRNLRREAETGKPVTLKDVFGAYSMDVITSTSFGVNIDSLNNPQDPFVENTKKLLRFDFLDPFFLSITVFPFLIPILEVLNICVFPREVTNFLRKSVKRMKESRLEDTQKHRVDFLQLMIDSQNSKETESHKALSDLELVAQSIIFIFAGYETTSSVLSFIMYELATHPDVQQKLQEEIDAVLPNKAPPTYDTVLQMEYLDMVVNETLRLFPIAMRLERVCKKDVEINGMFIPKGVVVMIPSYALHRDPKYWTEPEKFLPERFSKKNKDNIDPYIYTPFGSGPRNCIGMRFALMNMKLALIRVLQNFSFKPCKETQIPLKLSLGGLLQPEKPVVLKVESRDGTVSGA
Method in brief: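 Luminescent readout of luciferin produced by CYP3A4 (20 nM) dealkylation of Luciferin-PPXE, 25 uM (its KM). NADPH-driven reaction ran 60 min at RT after 10 min compound preincubation; data scaled to 57 uM ketoconazole as 100% inhibition.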

[6] = MultiTox-Fluor Cytotoxicity Assay - LYMP1-002 - Dead Cells (AID 960); also: nearly all actives have a fitted effect of over 60% in size
Method in brief: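 Dead-cell fluorescence (Ex/Em 485/520) after 16 h compound exposure at 37 C of LYMP1-002 lymphoblastoid cells in complete medium; AC50 by Hill equation, with data scaled between DMSO and 15 uM tetraoctylammonium bromide.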

[7] = MultiTox-Fluor Cytotoxicity Assay - LYMP1-003 - Live Cells (AID 962);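 also: cells exposed to compound for 16 hours at 37 °C; cytotoxic hits lower the live-cell protease signal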
Method in brief: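 Live-cell protease activity (GF-AFC substrate, 405/510 nm, 60 min at room temperature) after 16 h, 37 C compound exposure of human lymphoblastoid LYMP1-003 cells; concentration-response fitted to the Hill equation for AC50.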

[8] = Cell Viability - LYMP2-004 (AID 966); also: nearly all actives have a fitted effect of over 65% in size
Method in brief: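 AC50 values come from Hill modelling of concentration-dependent loss of intracellular ATP, measured by CellTiter-Glo luminescence. Human LYMP2-004 lymphoblastoid cells (2500/well) were exposed to compound for 24 h at 37 C.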

[9] = Cell Viability - LYMP2-007 (AID 979);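 also: cells exposed to compound for 24 h before reading; nearly all actives have a fitted effect of over 60% in size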; also: potency is read from the fitted curve at half-maximal effect
Method in brief: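 AC50 values come from Hill-equation fits of luminescent intracellular ATP (CellTiter-Glo, 30 min, room temperature) following 24 h compound exposure at 37 C. Cells: LYMP2-007 lymphoblastoid line, 2500 per well, in complete culture medium.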

[10] = Cell Viability - LYMP2-012 (AID 982);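 also: cellular ATP by luciferase luminescence where a drop means cytotoxicity; cells exposed to compound for one day before reading; nearly all actives have a fitted effect of over 55% in size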
[11] = Cell Viability - LYMP2-016 (AID 984); also: nearly all actives have a fitted effect of over 55% in size
Method in brief: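 Cells were seeded at 2500 per well and rested 5 hr before a 24 hr compound exposure at 37 C. Viability was then gauged as cellular ATP by luciferase luminescence, with AC50 values fitted to the Hill equation.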

[12] = target: Peroxisome proliferator-activated receptor gamma (Homo sapiens) (UniProt P37231); assay: qHTS assay for small molecule agonists of peroxisome proliferator-activated receptor gamma signaling (AID 588536; active = well fitted curve in the direction sought with a large enough effect in the signal ratio, with a control signal flat, not every such curve was filed as active; the % refers to the signal ratio)
Chain of Peroxisome proliferator-activated receptor gamma (Homo sapiens) (P37231 whole entry, looked up): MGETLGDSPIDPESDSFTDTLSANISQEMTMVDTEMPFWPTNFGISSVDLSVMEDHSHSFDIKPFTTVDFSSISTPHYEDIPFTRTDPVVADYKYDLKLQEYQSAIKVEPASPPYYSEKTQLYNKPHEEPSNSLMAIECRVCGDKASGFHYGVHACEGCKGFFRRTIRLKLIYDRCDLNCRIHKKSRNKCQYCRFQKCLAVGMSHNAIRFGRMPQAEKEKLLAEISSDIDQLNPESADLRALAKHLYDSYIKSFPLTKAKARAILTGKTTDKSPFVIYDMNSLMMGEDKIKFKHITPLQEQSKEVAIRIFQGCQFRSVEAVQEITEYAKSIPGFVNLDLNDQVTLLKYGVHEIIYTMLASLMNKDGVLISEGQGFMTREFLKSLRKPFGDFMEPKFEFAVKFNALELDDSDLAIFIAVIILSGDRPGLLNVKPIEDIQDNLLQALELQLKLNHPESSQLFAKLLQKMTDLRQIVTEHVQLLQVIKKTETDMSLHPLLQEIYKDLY
Method in brief: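 Beta-lactamase reporter read-out: CCF4 fluorescence (ex 405, em 460/530 nm) after 2 h at RT. HEK293 GeneBLAzer cells were treated for 16 h at 37 C. Hill fits gave EC50 and efficacy versus 2 uM rosiglitazone (100%) and DMSO (0%).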

[13] = qHTS assay for small molecule agonists of retinoid X receptor alpha signaling (AID 588544); conditions: HEK293T RXRa-UAS-bla, beta-lactamase reporter, 18 h; 530 nm emission
[14] = qHTS assay for small molecule antagonists of retinoid X receptor alpha signaling (AID 588546; active = well fitted inhibition curve with a large enough effect in the signal ratio, with a control signal flat, not every such curve was filed as active; the % refers to the signal ratio;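 also: cells stimulated with 9-cis-retinoic acid as agonist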); conditions: HEK293T RXRa-UAS-bla, beta-lactamase ratio, antagonist mode; measured here: W530 green channel, cytotoxicity proxy
Method in brief: (§1)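 Beta-lactamase reporter inhibition, read as CCF4 fluorescence ratio (ex 405, em 460/530 nm) after 2 h at RT. HEK293T UAS-bla cells, 2500/well, were stimulated with 9-cis-RA at 500 or 100 nM final alongside test compound for 18 h at 37 C.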

[15] = target: Retinoic acid receptor RXR-alpha (Homo sapiens) (UniProt P19793); assay: as above; conditions: HEK293T RXRa-UAS-bla, beta-lactamase ratio, antagonist mode
Chain of Retinoic acid receptor RXR-alpha (Homo sapiens) (P19793 whole entry, looked up): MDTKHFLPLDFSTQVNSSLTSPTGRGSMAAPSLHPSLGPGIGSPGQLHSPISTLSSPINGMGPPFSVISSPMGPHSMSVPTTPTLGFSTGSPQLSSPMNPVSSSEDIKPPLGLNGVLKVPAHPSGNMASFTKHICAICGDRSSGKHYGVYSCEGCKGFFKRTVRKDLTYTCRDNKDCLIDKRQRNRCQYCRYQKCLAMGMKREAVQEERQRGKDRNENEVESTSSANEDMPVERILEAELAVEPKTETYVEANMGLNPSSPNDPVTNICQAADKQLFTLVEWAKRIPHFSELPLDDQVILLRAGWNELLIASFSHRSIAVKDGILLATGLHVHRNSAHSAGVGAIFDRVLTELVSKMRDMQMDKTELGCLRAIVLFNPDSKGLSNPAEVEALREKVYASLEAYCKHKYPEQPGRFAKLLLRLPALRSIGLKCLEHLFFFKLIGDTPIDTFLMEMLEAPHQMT
Method in brief: as §1

[16] = target: Tumor necrosis factor (Homo sapiens) (UniProt P01375); assay: qHTS assay to identify small molecules that stimulate Tumor Necrosis Factor-alpha (TNF-alpha) secretion (AID 651757; active = well fitted curve in the direction sought with a large enough effect in the signal ratio; the % refers to the signal ratio)
Chain of Tumor necrosis factor (Homo sapiens) (P01375 whole entry, looked up): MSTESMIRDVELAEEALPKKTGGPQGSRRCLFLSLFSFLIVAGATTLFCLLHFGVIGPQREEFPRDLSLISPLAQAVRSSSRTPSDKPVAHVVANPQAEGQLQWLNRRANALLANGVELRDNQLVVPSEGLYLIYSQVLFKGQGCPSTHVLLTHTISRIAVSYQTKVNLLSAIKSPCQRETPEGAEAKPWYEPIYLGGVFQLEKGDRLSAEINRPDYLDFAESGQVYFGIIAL
Method in brief: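 Secreted TNF-alpha quantified by TR-FRET sandwich of two labeled anti-TNF-alpha antibodies, incubated 3 hr at room temperature. Preceded by 17 hr, 37 C compound treatment of THP-1 cells at 3000 cells/well.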

[17] = target: Nuclear receptor ROR-gamma (Homo sapiens) (UniProt P51449); assay: qHTS assay for small molecule antagonists of the retinoid-related orphan receptor gamma (ROR-gamma) signaling pathway (AID 651802);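 also: CHO cells with doxycycline-induced ROR-gamma expression; luciferase reporter luminescence driven by ROR response element; nearly all actives have a fitted effect of over 60% in size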
Chain of Nuclear receptor ROR-gamma (Homo sapiens) (P51449 whole entry, looked up): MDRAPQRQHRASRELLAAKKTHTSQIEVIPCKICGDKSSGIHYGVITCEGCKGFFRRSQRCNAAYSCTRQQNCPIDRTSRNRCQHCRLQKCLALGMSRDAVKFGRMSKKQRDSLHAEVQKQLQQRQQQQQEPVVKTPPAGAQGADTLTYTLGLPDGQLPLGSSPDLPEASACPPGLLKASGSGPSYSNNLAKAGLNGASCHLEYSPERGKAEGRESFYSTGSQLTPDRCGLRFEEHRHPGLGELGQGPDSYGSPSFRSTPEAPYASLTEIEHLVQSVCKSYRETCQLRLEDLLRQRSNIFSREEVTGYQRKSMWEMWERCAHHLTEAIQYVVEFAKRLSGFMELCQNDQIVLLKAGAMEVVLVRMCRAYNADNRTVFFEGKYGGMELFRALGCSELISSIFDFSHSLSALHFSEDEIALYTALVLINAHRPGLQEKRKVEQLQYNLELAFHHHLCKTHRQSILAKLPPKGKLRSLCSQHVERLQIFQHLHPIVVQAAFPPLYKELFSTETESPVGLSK
Method in brief: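 Luminescence (One-Glo, 30 min RT) measured 16 h after compound addition and doxycycline induction at 37C. Reporter: RORE-luciferase under TET-inducible ROR-gamma in CHO cells.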

[18] = qHTS assay for small molecule agonists of the antioxidant response element (ARE) signaling pathway measured by Nrf2-dependant transcriptional activity (AID 720636; active = well fitted curve in the direction sought with a large enough effect in the repeat runs; an effect the other way counts as inactive or inconclusive;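 also: HepG2 cells with an ARE-driven luciferase reporter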)
Method in brief: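 Attachment 6 hr at 37 C, then compound versus DMSO vehicle for 16 hr in ARE-luc HepG2 cells (1% dialyzed FBS); luminescence recorded 30 min after ONE-Glo addition at room temperature.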

[19] = qHTS assay for small molecule antagonists of the retinoid-related orphan receptor gamma (ROR-gamma) signaling pathway - cell viability counter screen (AID 720652; active = well fitted curve in the direction sought with a large enough effect in the repeat runs; an effect the other way counts as inactive or inconclusive;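 also: compound exposure lasted 16 hr before ATP read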; also: potency is read from the fitted curve at half-maximal effect;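 as to activity change, negative = cytotoxicity: CHO reporter cells with doxycycline-induced ROR-gamma expression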)
Method in brief: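 Cytotoxicity counter screen: intracellular ATP (CellTiter-Glo luminescence) measured in the doxycycline-induced CHO RORE-luciferase reporter line after 16 hr compound exposure at 37 C, 5% CO2.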

[20] = target: Nuclear receptor subfamily 1 group I member 2 (Rattus norvegicus) (UniProt Q9R1A7); assay: qHTS assay for small molecule activators of the rat pregnane X receptor (rPXR) signaling pathway (AID 651751; call rule not given here); conditions: rPXR reporter cells, luciferase (One-Glo), 24 h
Chain of Nuclear receptor subfamily 1 group I member 2 (Rattus norvegicus) (Q9R1A7 whole entry, looked up): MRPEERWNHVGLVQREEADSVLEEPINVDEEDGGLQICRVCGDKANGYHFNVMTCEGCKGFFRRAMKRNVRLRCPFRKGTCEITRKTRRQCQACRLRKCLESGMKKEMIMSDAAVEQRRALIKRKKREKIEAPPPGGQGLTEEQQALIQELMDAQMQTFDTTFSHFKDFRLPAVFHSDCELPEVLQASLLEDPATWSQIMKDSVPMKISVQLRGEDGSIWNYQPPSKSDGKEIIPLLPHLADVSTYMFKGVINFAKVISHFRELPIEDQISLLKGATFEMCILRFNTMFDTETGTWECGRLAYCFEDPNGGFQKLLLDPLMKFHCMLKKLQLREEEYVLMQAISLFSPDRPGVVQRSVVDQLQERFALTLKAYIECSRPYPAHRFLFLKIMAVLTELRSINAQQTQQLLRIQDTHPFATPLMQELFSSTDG

| Structure (SMILES) | Potency [1] | Potency [2] | Potency [3] | outcome [4] | Potency [5] | Potency [6] | outcome [7] | Potency [8] | Potency [9] | Potency [10] | Potency [11] | outcome [12] | max response [13] | max response [14] | max response [15] | outcome [16] | Potency [17] | Potency [18] | Potency [19] | max response [20] |
| --- | --- | --- | --- | --- | --- | --- | --- | --- | --- | --- | --- | --- | --- | --- | --- | --- | --- | --- | --- | --- |
| ClC(Cl)Br | inactive | inactive | inactive | inactive | inactive | inactive | inactive | inactive | inactive | inactive | inactive | inactive | -4.86% | 1.73% | 5.56% (inactive) | inactive | inactive | inactive | inactive | -4.5% (inactive) |
| Nc1ccc(Cc2ccc(N)cc2)cc1 | inactive | inactive | inactive | inactive | 25.1 µM (active) | inactive | inactive | inactive |  |  | inactive | inactive | 7.13% | -3.16% and 6.7% | -0.525% (inactive) and -18.2% (inactive) |  | inactive | inactive | inactive | 4.75% (inactive) and 4.67% (inactive) |
| Clc1ccc(Cl)c(Cl)c1 | inactive | inactive | inactive | inactive | inactive | inactive | inactive | inactive | inactive | inactive | inactive | inactive | -7.44% and -24% | 10.3% and -7.29% | 7.63% (inactive) and -21.3% (inactive) | inactive | inactive | inactive | inactive | 1.05% (inactive) and -0.643% (inactive) |
| CCCCOCC1CO1 (configuration not stated) | inactive | inactive | inactive | inactive | inactive | inactive | inactive | inactive | inactive | inactive | inactive | inactive | 5.09% | 12.9% | 20.3% (inactive) | inactive | inactive | inactive | inactive | 2.3% (inactive) |
| N#CC(Cl)(Cl)Cl | inactive | inactive | inactive | inactive | inactive |  | inactive | inactive | inactive | inactive | inactive | inactive | -10.8% | -17.2% | 11.1% (inactive) | inactive | inactive | inactive | inactive | 3.31% (inactive) |
| CC(C)(C)OOC(=O)c1ccccc1 | inactive | inactive | inactive |  | inactive | inactive | inactive | inactive | inactive | inactive | inactive | inactive | 3.54% and -7.62% | -18.8% and -11.9% | 2.22% (inactive) and 6.61% (inactive) | inactive | inactive | inactive | inactive | 2.87% (inactive) and -0.927% (inactive) |
| BrCC(Br)C1CCC(Br)C(Br)C1 (configuration not stated) | inactive |  | inactive |  | inactive | inactive | inactive |  | inactive | inactive | inactive | inactive | 6.74% | -6.79% | 18% (inactive) | inactive | inactive | inactive | inactive | -6.51% (inactive) |
| CC(C)OC(=O)Cc1ccccc1 | inactive | inactive | inactive | inactive | inactive | inactive | inactive | inactive | inactive | inactive | inactive | inactive | 1.88% | -2.88% | 8.61% (inactive) | inactive | inactive | inactive | inactive | 1.04% (inactive) |
| O=[N+]([O-])/C=C/c1ccccc1 |  | 5.01 µM (active) | 25.1 µM (active) | inactive | inactive | inactive | inactive |  | 31.6 µM (active) |  |  | inactive | -4.59% | -11.2% | -0.636% (inactive) | inactive | inactive | inactive | 37.6 µM (active) |  |
